{"source": "PubChem BioAssay AID2320", "about": "(National Center for Advancing Translational Sciences (NCATS), 2010)", "note": "Records with an inconclusive call do not appear. Where a call stands in place of a potency, no number is given. Active and inactive are the calls of the source. The call rests on the fitted dose curve. Potency means the concentration at half of the fitted maximal effect."}
{"assay": "A qHTS for Small Molecule Inhibitors of Shiga Toxin (Confirmatory); further: nearly all actives have a fitted effect of over 75% in size", "conditions": "Cell-based Shiga toxin protection reporter assay; series mostly up to 38.3 µM"}
{"smiles": "O=C(Cc1c(F)cccc1Cl)c1ccc(O)cc1O", "Potency": "inactive"}
{"smiles": "Cc1ccc2c(c1)N(CC(=O)N1CCCC1)C(=O)CO2", "Potency": "inactive"}
{"smiles": "COc1ccc(/C=C/c2nnc(NC(=O)CSc3ccc(Cl)cc3)s2)cc1", "Potency": "11.3 µM (active)"}
{"smiles": "COc1ccccc1CNC(=O)Cn1cc([N+](=O)[O-])ccc1=O", "Potency": "inactive"}
{"smiles": "CCN(CC)CC(=O)Nc1ccc(-c2nc3cc(NC(=O)CN(CC)CC)ccc3o2)cc1", "Potency": "inactive"}
{"smiles": "COCCCNC(=O)NC(=O)c1ccccc1", "Potency": "inactive"}
{"smiles": "COc1ccccc1CNc1nc2ccccc2n1CCN1CCCCC1", "Potency": "inactive"}
{"smiles": "COc1ccccc1C(=O)CSc1nccn1C", "Potency": "28.3 µM (active)"}
{"smiles": "COC(=O)c1ccc(NC(=O)Cc2ccc(F)cc2)cc1", "Potency": "5.65 µM (active)"}
{"smiles": "COC(=O)c1c(NC(=O)c2ccn(C)n2)sc2c1CCC2", "Potency": "2.83 µM (active)"}
{"smiles": "O=C(O)c1ccn(Cn2cnc3ccccc32)n1", "Potency": "inactive"}
{"smiles": "COc1ccccc1NC(=O)Nc1cc(F)ccc1F", "Potency": "20 µM (active)"}
{"smiles": "Oc1ccc(C2C[C@H]3CC[C@@H]2C3)cc1O", "note": "(stereo partly drawn)", "Potency": "22.5 µM (active)"}
{"smiles": "CN(C)C(CNC(=O)CCC(=O)c1ccc(Br)cc1)c1ccccc1", "note": "(stereo not drawn)", "Potency": "inactive"}
{"smiles": "CN(C)S(=O)(=O)c1ccc(C(=O)Nc2ccc(CN3CCCC3)cc2)cc1", "Potency": "0.0283 µM (active)"}
{"smiles": "Cc1sc(NC(=O)COc2cccc(-n3cnnn3)c2)c(C#N)c1C", "Potency": "inactive"}
{"smiles": "CCOc1ccccc1NC(=O)CCS(=O)(=O)c1cccs1", "Potency": "inactive"}
{"smiles": "Cc1ccc(-c2csc(NC(=O)c3ccc(C)o3)n2)cc1", "Potency": "0.0318 µM (active)"}
{"smiles": "CCC(=O)N1CCN(c2ccccc2NC(=O)c2ccc([N+](=O)[O-])o2)CC1", "Potency": "4 µM (active)"}
{"smiles": "CSc1ccc(/C=C/C(=O)N2CCN(c3ccccn3)CC2)cc1", "Potency": "inactive"}
{"smiles": "O=C(COc1ncnc2ccccc12)NCCC1=CCCCC1", "Potency": "inactive"}
{"smiles": "NS(=O)(=O)c1ccc(CCNC(=O)c2ccc(NC3=NC4CS(=O)(=O)CC4S3)cc2)cc1", "note": "(stereo not drawn)", "Potency": "inactive"}
{"smiles": "Cc1ccc(NC(=S)c2nc3ccccc3s2)cc1", "Potency": "0.895 µM (active)"}
{"smiles": "CCOC(=O)N1CCN(S(=O)(=O)c2ccc(C(=O)NNc3nc4c(C)cc(C)cc4s3)cc2)CC1", "Potency": "0.04 µM (active)"}
{"smiles": "O=C(c1cc2c(s1)-c1ccccc1OC2)N1CCN(c2ccccc2)CC1", "Potency": "inactive"}
{"smiles": "COc1ccc(C(=O)CSc2nnc(C(CO)NC(=O)c3ccc(OC)cc3)n2C)cc1", "note": "(stereo not drawn)", "Potency": "inactive"}
{"smiles": "O=C(CN1CCN(c2ncc(C(F)(F)F)cc2Cl)CC1)NC(=O)NCc1ccccc1", "Potency": "inactive"}
{"smiles": "CCCC[C@@H]1C[C@H]1[C@@H](NC(=O)c1ccco1)c1ccc(Cl)cc1", "Potency": "8.95 µM (active)"}
{"smiles": "O=C(NCCC1=CCCCC1)C1CCN(S(=O)(=O)c2cccc3cccnc23)CC1", "Potency": "inactive"}
{"smiles": "N#Cc1ccc(N=c2ssnc2Cl)cc1", "Potency": "inactive"}
{"smiles": "O=C1NC(=Nc2ccc(O)cc2)S/C1=C\\C=C\\c1ccco1", "Potency": "0.634 µM (active)"}
{"smiles": "Cc1nn(-c2ccc(Cl)cc2)c(N)c1C(O)(CSc1nccn1C)C(F)(F)F", "note": "(stereo not drawn)", "Potency": "inactive"}
{"smiles": "c1cc2c(cc1Cn1cnnn1)OCO2", "Potency": "inactive"}
{"smiles": "CC1CCCC(C)N1C(=O)Cn1nnc(-c2ccccc2)n1", "note": "(stereo not drawn)", "Potency": "inactive"}
{"smiles": "COc1ccc(NC(=O)c2c(Cl)n(C)c3ccccc23)cc1", "Potency": "11.3 µM (active)"}
{"smiles": "COC(=O)c1ccc(C)c(NC(=O)CCSc2ccc(Cl)cc2)c1", "Potency": "inactive"}
{"smiles": "CCOC(=O)C1=C(C)NC(=O)NC1c1ccc(OCC(=O)Nc2ccccc2)c(OC)c1", "note": "(stereo not drawn)", "Potency": "inactive"}
{"smiles": "Cc1cccc(NC(=O)C2CCCC2)c1", "Potency": "0.0252 µM (active)"}
